In PubChem BioAssay (Tox21):
Inconclusive results are not listed. The source made the active and inactive calls. Unless noted, the call rests on the fitted dose curve; in most records, active means well fitted curve in the direction sought with a large enough effect in the repeat runs; inconclusive means weak or mixed curves; inactive means no such curve, though single readings can be large; an effect the other way counts as inactive or inconclusive.

What was measured:
[1] = target: Thyrotropin-releasing hormone receptor (Homo sapiens) (UniProt P34981); test: qHTS assay to identify small molecule agonists of the thyrotropin-releasing hormone receptor (TRHR) signaling pathway (AID 1346891; calls by dose curve;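 further: HEK293 cells expressing TRHR with calcium dye readout; series mostly up to about 58 µM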)
Method in brief: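 In 1536-format, 1500 TRHR-Hek293 cells per well grew 18 h, took up calcium dye for 2 h at 37 °C, received compound, and were read kinetically; 15-point titrations, triplicates.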

[2] = Caspase-3/7 induction in HepG2 cells by small molecules, qHTS assay (AID 1346978); further: nearly all actives have a fitted effect of over 15% in size
Method in brief: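 Wild-type HepG2 cells (2,000/well) were settled 5 h at 37 C, 5% CO2, then exposed to compounds in DMSO for 17 h. Caspase-3/7 activity was read by luminescence 30 min after adding Caspase-Glo 3/7 reagent at room temperature.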

[3] = Caspase-3/7 induction in CHO-K1 cells by small molecules, qHTS cell viability counter screen (AID 1346979); further: nearly all actives have a fitted effect of over 35% in size; further: potency means the concentration at half of the fitted maximal effect
Method in brief: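 To flag cytotoxic compounds, treated CHO-K1 wild-type cells were given CellTiter-Fluor at 16hr and read fluorescently after 1hr at 37C; the caspase-3/7 luminescence was measured in these same wells.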

[4] = Caspase-3/7 induction in CHO-K1 cells by small molecules, qHTS assay (AID 1346980); further: nearly all actives have a fitted effect of over 15% in size
Method in brief: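 Wild-type cells were seeded at 1,500 per well and settled 5 hr at 37 C, 5% CO2, then exposed to DMSO-dissolved compounds for 17 hr. Caspase-Glo 3/7 reagent was added, and luminescence was read after 30min at room temperature.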

[5] = Caspase-3/7 induction in HepG2 cells by small molecules, qHTS cell viability counter screen (AID 1346981); further: series mostly up to about 92 µM; nearly all actives have a fitted effect of over 30% in size
Method in brief: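 Multiplexed with the caspase-3/7 assay: HepG2 cells, 16 hr compound treatment, CellTiter-Fluor viability detection by fluorescence.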

[6] = target: Nuclear receptor subfamily 1 group I member 2 (Homo sapiens) (UniProt O75469); test: Human pregnane X receptor (PXR) small molecule agonists, qHTS assay (AID 1346982); further: nearly all actives have a fitted effect of over 35% in size; further: potency means the concentration at half of the fitted maximal effect
Method in brief: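 We seeded PXR-Luc HepG2 cells in assay medium containing 5% charcoal-stripped FBS, added compounds 5 hr later, incubated 24 hr, and read luminescence with ONE-Glo reagent.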

[7] = Human pregnane X receptor (PXR) small molecule agonists, qHTS cell viability counter screen (AID 1346977); further: nearly all actives have a fitted effect of over 50% in size; further: potency means the concentration at half of the fitted maximal effect
Method in brief: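 Readout is CellTiter-Fluor fluorescence from PXR-Luc HepG2 cells. Plated cells rested 5hr, then were treated with compounds for 24hr at 37C and 5% CO2, with reagent present during the last hour.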

[8] = target: Acetylcholinesterase (Homo sapiens) (UniProt P22303); test: Acetylcholinesterase (AChE) small molecule antagonists: colormetric cell-based qHTS assay (AID 1347395; calls by dose curve; further: nearly all actives have a fitted effect of over 30% in size; further: potency means the concentration at half of the fitted maximal effect)
Method in brief: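 Neuroblastoma line SH-SY5Y supplied the enzyme; cells were preincubated with compound for 30 min at 37 C and 5% CO2. Acetylthiocholine with DTNB was then added for 90 min at 37 C, and thiocholine was measured by colour.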

[9] = target: Nuclear receptor subfamily 1 group I member 2 (Rattus norvegicus) (UniProt Q9R1A7); test: Rat pregnane X receptor (rPXR) activation by small molecules, qHTS assay (AID 1346983); conditions: rPXR luciferase reporter cells, One-Glo luminescence, 24 h; hits give high values; further: nearly all actives have a fitted effect of over 20% in size
Method in brief: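 Cell-based rPXR luciferase reporter assay, 2,000 cells per well, rested 5hr at 37 C before compound addition in DMSO, then 24 hr at 37 C. One-Glo reagent was added and luminescence read after 30 min at room temperature.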

[10] = target: Nuclear receptor subfamily 1 group I member 2 (Homo sapiens) (UniProt O75469); test: CYP3A4 induction through human pregnane X receptor (PXR) by small molecules, qHTS assay (AID 1346984); further: nearly all actives have a fitted effect of over 40% in size; further: potency means the concentration at half of the fitted maximal effect
Method in brief: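 qHTS, concentration-response format: HepG2 DPX-2 line, PXR/CYP3A4-luc. Exposure 24 h, 37C. Substrate Luciferin-IPA 3uM final, 3 h. Detection One-Glo, 30 min RT.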
On the % scale 0 is the no-effect control and ±100 the full control effect.

Thyrotropin-releasing hormone receptor (Homo sapiens), sequence (P34981 whole entry, looked up): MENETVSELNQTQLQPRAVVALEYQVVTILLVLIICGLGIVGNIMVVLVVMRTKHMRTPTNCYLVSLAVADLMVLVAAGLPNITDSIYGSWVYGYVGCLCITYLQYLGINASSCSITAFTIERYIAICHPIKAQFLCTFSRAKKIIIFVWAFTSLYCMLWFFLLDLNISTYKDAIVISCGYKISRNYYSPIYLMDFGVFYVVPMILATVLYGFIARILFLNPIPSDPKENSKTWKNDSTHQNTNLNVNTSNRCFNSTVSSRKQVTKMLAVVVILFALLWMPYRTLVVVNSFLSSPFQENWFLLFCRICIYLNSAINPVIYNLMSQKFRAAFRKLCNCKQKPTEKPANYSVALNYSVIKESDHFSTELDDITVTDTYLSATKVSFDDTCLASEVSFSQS
Acetylcholinesterase (Homo sapiens), sequence (P22303 whole entry, looked up): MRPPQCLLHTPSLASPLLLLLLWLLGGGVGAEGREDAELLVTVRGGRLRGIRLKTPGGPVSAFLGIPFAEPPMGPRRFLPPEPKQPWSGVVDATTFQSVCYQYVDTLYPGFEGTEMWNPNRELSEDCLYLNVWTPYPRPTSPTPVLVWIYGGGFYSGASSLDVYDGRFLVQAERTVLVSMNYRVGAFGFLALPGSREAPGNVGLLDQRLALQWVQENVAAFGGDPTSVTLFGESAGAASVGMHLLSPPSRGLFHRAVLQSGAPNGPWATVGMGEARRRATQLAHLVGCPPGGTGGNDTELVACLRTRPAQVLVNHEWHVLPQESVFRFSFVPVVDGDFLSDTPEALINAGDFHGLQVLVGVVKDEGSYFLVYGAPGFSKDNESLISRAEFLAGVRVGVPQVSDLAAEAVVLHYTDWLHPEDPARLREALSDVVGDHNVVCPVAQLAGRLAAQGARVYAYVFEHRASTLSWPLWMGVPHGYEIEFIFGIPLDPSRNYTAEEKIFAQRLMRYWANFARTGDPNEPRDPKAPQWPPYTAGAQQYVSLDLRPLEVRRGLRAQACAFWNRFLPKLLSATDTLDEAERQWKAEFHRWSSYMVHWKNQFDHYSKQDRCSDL
Nuclear receptor subfamily 1 group I member 2 (Homo sapiens), sequence (O75469 whole entry, looked up): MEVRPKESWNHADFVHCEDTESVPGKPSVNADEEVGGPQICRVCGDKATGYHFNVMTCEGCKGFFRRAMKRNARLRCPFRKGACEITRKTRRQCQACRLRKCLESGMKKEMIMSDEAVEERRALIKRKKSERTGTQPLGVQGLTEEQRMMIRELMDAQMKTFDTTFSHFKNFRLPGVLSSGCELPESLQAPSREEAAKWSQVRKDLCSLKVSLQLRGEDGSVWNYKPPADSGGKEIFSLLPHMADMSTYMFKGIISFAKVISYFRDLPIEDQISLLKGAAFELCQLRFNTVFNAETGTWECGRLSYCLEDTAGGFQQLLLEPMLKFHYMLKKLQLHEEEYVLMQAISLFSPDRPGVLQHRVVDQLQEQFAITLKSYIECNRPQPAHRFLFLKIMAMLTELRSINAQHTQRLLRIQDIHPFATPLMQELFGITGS
Nuclear receptor subfamily 1 group I member 2 (Rattus norvegicus), sequence (Q9R1A7 whole entry, looked up): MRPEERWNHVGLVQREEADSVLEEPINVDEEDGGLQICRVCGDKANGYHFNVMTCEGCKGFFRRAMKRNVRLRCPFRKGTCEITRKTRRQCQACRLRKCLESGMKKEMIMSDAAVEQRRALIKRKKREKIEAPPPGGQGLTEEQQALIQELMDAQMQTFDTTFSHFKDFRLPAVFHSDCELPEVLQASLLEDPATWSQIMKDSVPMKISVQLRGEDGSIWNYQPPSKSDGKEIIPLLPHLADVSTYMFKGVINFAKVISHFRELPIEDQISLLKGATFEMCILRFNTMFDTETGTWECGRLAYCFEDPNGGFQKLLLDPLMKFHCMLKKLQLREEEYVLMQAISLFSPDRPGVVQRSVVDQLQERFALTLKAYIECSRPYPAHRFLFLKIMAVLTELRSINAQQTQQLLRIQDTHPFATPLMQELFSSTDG

[P]#[In]
inactive: outcome [1] | outcome [2] | Potency [3] | outcome [4] | Potency [5] | Potency [6]

CNC(=O)Oc1cc(C)c(N(C)C)c(C)c1
active: Potency [6] 30.6 µM | Potency [8] 2.52 µM
inactive: outcome [1] | Potency [7] | outcome [2] | outcome [4] | Potency [5]

CCN[C@@H](C)Cc1cccc(C(F)(F)F)c1
inactive: outcome [1] | Potency [7] | outcome [2] | Potency [3] | outcome [4] | Potency [5] | Potency [8]

NNC(N)=O
inactive: outcome [1] | Potency [7] | outcome [2] | Potency [3] | outcome [4] | Potency [5] | Potency [8]

Cn1c(N)nc2c3cccnc3ccc21
inactive: outcome [1] | outcome [2] | outcome [4]
active: Potency [7] 26 µM | Potency [3] 51.8 µM | Potency [6] 51.8 µM

C[C@H](CN1CCOCC1)C(C(=O)N1CCCC1)(c1ccccc1)c1ccccc1
active: Potency [7] 83.4 µM
inactive: outcome [1] | outcome [2] | Potency [3] | outcome [4] | Potency [5] | Potency [8]

CCNc1nc(NCC)nc(SC)n1
inactive: outcome [1] | Potency [7] | outcome [2] | Potency [3] | outcome [4] | Potency [5] | Potency [8]

N[C@@H](Cc1ccc(Oc2cc(I)c(O)c(I)c2)c(I)c1)C(=O)O
active: Potency [10] 14.1 µM
inactive: outcome [1] | Potency [7] | outcome [2] | Potency [3] | outcome [4] | Potency [5] | max activation [9] -1.02% | Potency [8]

CCOC(=O)C(SP(=S)(OC)OC)c1ccccc1 (stereo unspecified)
active: Potency [8] 31.7 µM
inactive: outcome [1] | Potency [7] | outcome [2] | Potency [3] | outcome [4] | Potency [5]

CCCN1CCC[C@@H]2Cc3nc(N)ncc3C[C@H]21
inactive: outcome [1] | Potency [7] | outcome [2] | Potency [3] | outcome [4] | Potency [6] | max activation [9] -1.3% | Potency [10]

CC[C@@H](CO)NC(=O)[C@@H]1C=C2c3cccc4c3c(cn4C)C[C@H]2N(C)C1
active: Potency [8] 2.45 µM
inactive: outcome [1] | Potency [7] | outcome [2] | Potency [3] | outcome [4] | Potency [5] | max activation [9] 4.36% | Potency [10]

N=C(N)[Se]
inactive: Potency [7] | outcome [2] | Potency [3] | outcome [4] | Potency [5] | Potency [6] | Potency [8]

CCOC(=O)NC(C)(C)Cc1ccc(Cl)cc1
inactive: Potency [7] | outcome [2] | Potency [3] | outcome [4] | Potency [5] | Potency [6] | Potency [8]

O=c1[nH]oc2c1CCNC2
inactive: Potency [7] | outcome [2] | outcome [4] | Potency [5] | Potency [6] | Potency [8]

CCCOc1nn(C(=O)NS(=O)(=O)c2ccccc2C(=O)OC)c(=O)n1C
inactive: Potency [7] | outcome [2] | Potency [3] | outcome [4] | Potency [5] | Potency [6] | Potency [8]

CCOP(=O)(CN(CCO)CCO)OCC
inactive: Potency [7] | outcome [2] | Potency [3] | outcome [4] | Potency [5] | Potency [6] | Potency [8]

CN=CNc1ccc(C)cc1C
inactive: Potency [7] | outcome [2] | Potency [3] | outcome [4] | Potency [5] | Potency [6] | Potency [8]

Oc1ccc2c3c1O[C@H]1[C@@H](O)C=C[C@H]4[C@@H](C2)NCC[C@@]341
inactive: Potency [7] | outcome [2] | outcome [4] | Potency [5]

O=P(O)(O)CN(CP(=O)(O)O)CP(=O)(O)O
inactive: Potency [7] | outcome [2] | Potency [3] | outcome [4] | Potency [5] | Potency [6] | Potency [8]

CNC(=O)Oc1ccccc1C(C)C
inactive: Potency [7] | outcome [2] | Potency [3] | outcome [4] | Potency [5] | Potency [6]
active: Potency [8] 3.56 µM

Cc1ccc2c(c1)C1CN(C)CCC1N2 (stereo unspecified)
inactive: activity change, negative = cytotoxicity [7] -7.69% [at 19 µM] | caspase activation [2] -1.19% [at 19 µM] | activity change, negative = cytotoxicity [3] -2.08% [at 19 µM] | caspase-3/7 activation [4] -0.28% [at 19 µM] | activity change, negative = cytotoxicity [5] -0.14% [at 19 µM] | activation [6] -3.35% [at 19 µM] | max activation [9] 1.15% | Potency [10] | activity, negative = inhibition [8] -0.458% [at 23.6 µM]

Oc1ccc(Cc2ccc(O)cc2)cc1
active: Potency [6] 54.9 µM
inactive: Potency [7] | outcome [2] | Potency [3] | outcome [4] | Potency [5] | Potency [8]

O=C(Cl)/C=C/C(=O)Cl
inactive: Potency [7] | outcome [2] | Potency [3] | outcome [4] | Potency [5] | Potency [6] | Potency [8]

CC(C)(C1CCC(O)CC1)C1CCC(O)CC1 (stereo unspecified)
inactive: Potency [7] | outcome [2] | Potency [3] | outcome [4] | Potency [5] | Potency [8]

CCN1CCCC1CNC(=O)C(O)(c1ccccc1)c1ccccc1 (stereo unspecified)
inactive: Potency [7] | outcome [2] | Potency [3] | outcome [4] | Potency [5] | Potency [6] | Potency [8]

COc1cccc([C@@]2(O)CCCC[C@@H]2CN(C)C)c1
inactive: Potency [7] | outcome [2] | Potency [3] | outcome [4] | Potency [5] | Potency [6] | max activation [9] -2.97% | Potency [10] | Potency [8]

COC[C@@H](NC(C)=O)C(=O)NCc1ccccc1
inactive: Potency [7] | outcome [2] | Potency [3] | outcome [4] | Potency [5] | Potency [6] | Potency [8]

CC(C)(O)C(Cl)(Cl)Cl
inactive: Potency [7] | outcome [2] | outcome [4] | Potency [5] | Potency [6] | max activation [9] -2.13% | Potency [10] | Potency [8]

Cl/C=C/CCl
inactive: Potency [7] | outcome [2] | outcome [4] | Potency [5] | Potency [6] | Potency [8]

ClCOCCl
inactive: Potency [7] | outcome [2] | Potency [3] | outcome [4] | Potency [5] | Potency [8]

COc1cc(CCN)cc(OC)c1OC
inactive: Potency [7] | outcome [2] | Potency [3] | outcome [4] | Potency [5] | Potency [6] | Potency [8]

C#CC(C)(C)O
inactive: Potency [7] | outcome [2] | Potency [3] | outcome [4] | Potency [5] | Potency [8]

O=C1CCCCC1Cl (stereo unspecified)
inactive: Potency [7] | outcome [2] | Potency [3] | outcome [4] | Potency [5] | Potency [6] | Potency [8]

C=CC(=O)OCCN(C)C
inactive: Potency [7] | outcome [2] | Potency [3] | outcome [4] | Potency [5] | Potency [6] | Potency [8]

COC1=CC(=O)O[C@@H](/C=C/c2ccccc2)C1
inactive: Potency [7] | outcome [2] | outcome [4] | Potency [5] | Potency [8]
active: Potency [6] 24.7 µM

ClCCN1CCCC1
inactive: Potency [7] | outcome [2] | Potency [3] | outcome [4] | Potency [5] | Potency [6] | Potency [8]

CC[C@H](N)c1ccccc1
inactive: Potency [7] | outcome [2] | Potency [3] | outcome [4] | Potency [5] | Potency [8]

CC(O)CCl (stereo unspecified)
inactive: Potency [7] | outcome [2] | Potency [3] | outcome [4] | Potency [5] | Potency [6] | Potency [8]

CC[C@H](O)C(C[C@H](C)N(C)C)(c1ccccc1)c1ccccc1
inactive: outcome [2] | Potency [3] | outcome [4] | Potency [5] | Potency [6] | Potency [8]

C=C(Cl)CSC(=S)N(CC)CC
inactive: Potency [7] | outcome [2] | Potency [3] | outcome [4] | Potency [5] | Potency [6] | Potency [8]

CCOC(=O)CCl
inactive: Potency [7] | outcome [2] | Potency [3] | outcome [4] | Potency [5] | Potency [8]

C=CCC1(C(C)CC)C(=O)NC(=O)NC1=O (stereo unspecified)
inactive: Potency [7] | outcome [2] | Potency [3] | outcome [4] | Potency [5] | Potency [6] | Potency [8]

CC(C)(N)Cc1ccc(Cl)cc1
inactive: Potency [7] | outcome [2] | Potency [3] | outcome [4] | Potency [5] | Potency [6] | max activation [9] -1.44% | Potency [10] | Potency [8]

Brc1c(Br)c(Br)c(Br)c(Br)c1Br
inactive: activity change, negative = cytotoxicity [7] 1.06% [at 8.39 µM] | caspase activation [2] 0.467% [at 8.39 µM] | activity change, negative = cytotoxicity [3] 1.28% [at 8.39 µM] | caspase-3/7 activation [4] -0.0086% [at 8.39 µM] | activity change, negative = cytotoxicity [5] 7.69% [at 8.39 µM] | activation [6] 1.3% [at 8.39 µM] | activity, negative = inhibition [8] -5.69% [at 10.5 µM]

CC(C)[C@]12CC(=O)[C@H](C)[C@H]1C2
inactive: Potency [7] | outcome [2] | Potency [3] | outcome [4] | Potency [5] | Potency [6] | Potency [8]

CCCC(C)(COC(N)=O)COC(N)=O
inactive: Potency [7] | outcome [2] | Potency [3] | outcome [4] | Potency [5] | max activation [9] -1.03% | Potency [10] | Potency [8]
active: Potency [6] 51.5 µM

CC(=O)OCC1=C(C(=O)O)N2C(=O)[C@@H](N)[C@H]2SC1
inactive: activity change, negative = cytotoxicity [7] 0.727% [at 19 µM] | caspase activation [2] 0.281% [at 19 µM] | activity change, negative = cytotoxicity [3] 0.401% [at 19 µM] | caspase-3/7 activation [4] 0.439% [at 19 µM] | activity change, negative = cytotoxicity [5] -1.33% [at 19 µM] | activation [6] -3.67% [at 19 µM] | max activation [9] 4.87% | Potency [10] | activity, negative = inhibition [8] 1.78% [at 23.6 µM]
